The results in this text go back to PubChem BioAssay AID463173 (ICCB-Longwood Screening Facility, Harvard Medical School, 2010).

Structures are written as SMILES. Screen size: about 52,000 compounds; about 4,300 (8.3%) were called active. No stated cut-off is given here; in the data, active means survival mostly below about 52% (no sharp cut-off); inactive means mostly above about 56%. Many of the other results were omitted from the sample, so actives are more common in it than they were.

The test deals with DeltatarO mutant. In words: S. aureus survival, RN4220 and DeltatarO strains – OD600, teichoic acid synthesis inhibitors, primary screen (AID 463173). The conditions noted are these: S. aureus RN4220 wild type/DeltatarO growth, OD600, 18 h, active compounds read low, screened at 18.75 µg/mL (by protocol).
As to `CCOc1cc(C2C(C(=O)Nc3ccccc3)=C(C)Nc3ncnn32)cc(Br)c1O` (stereo unspecified), the survival is 102% (inactive).
To `Cc1ccc2c(c1)c(N1CCCC1=O)c(C(=O)Nc1ccc(F)cc1F)n2C` belongs 71% (inactive).
Consider `COC(=O)c1ccc(-c2ccc(/C=N/NC(=O)CC3(C)OCCCO3)o2)cc1`, for which the survival is 96% (inactive).
Regarding `CC(C)(C)NC(=O)c1cccc(NC(=O)c2ccco2)c1`, the survival is 101% (inactive).
Under `O=C(NC1CSCC1=O)c1ccccc1` (stereo unspecified) stands 69% (inactive); under `O=C(O)CCOc1ccc2c(c1)OCCO2`, 82% (inactive); under `CCOc1ccc(-c2nnc(SCC(=O)c3ccc(F)cc3)n2-c2ccccc2)cc1`, 168% (inactive).
Under `CCCCNS(=O)(=O)c1ccc(N2CCCCS2(=O)=O)cc1` stands 66% (inactive); under `N=c1n(CCN2CCCCC2)c2ccccc2n1CC(O)COc1ccccc1` (stereo unspecified), 163% (inactive).
Under `CCCCCNc1nc2c(-c3ccccc3)nnn2c2ccccc12` stands 80% (inactive); under `CCOC(=O)c1cc(-c2ccc(C)cc2)n(CCC(=O)Nc2ccc(OC)c(OC)c2)c1C`, 52% (active).
In the case of `O=C(c1ccc2c(c1)CCN2S(=O)(=O)c1ccccc1)N1CCN(c2cccc(Cl)c2)CC1`, the survival is 45% (inactive).
Consider `COc1ccc2c(CNCc3ccc(C)o3)c(C(=O)O)n(Cc3ccccc3C)c2c1`, for which the survival is 96% (inactive).
Under `CCN1C(=O)c2ccccc2Sc2ccc(NC(=O)Nc3ccccc3OC)cc21` stands 61% (inactive); under `COc1ccc(CCNC(=O)c2cc(Sc3cccc(Cl)c3)nc3ccccc23)cc1OC`, 89% (inactive).
For `Cc1ccc(CCNC(=O)CCCn2c(=O)c3ccccc3n(Cc3ccccc3C)c2=O)cc1`, the survival is 88% (inactive).
Under `Cc1ccc(C)c(N2CCN(CCCNC(=O)c3ccc4nc(N5CCC(C)CC5)sc4c3)CC2)c1` stands 4% (active); under `Cc1ccc(-c2nc3sc(CCNC(=O)c4ccc(Br)o4)c(C)n3n2)cc1`, 84% (inactive); under `COc1cc(-c2cc3n(C)c(C)c(CCC(=O)O)c(=O)n3n2)cc(OC)c1OC`, 94% (inactive).
To `COc1ccc(NC(=O)c2c(NCc3ccc(C)o3)sc3c2CCC(C)C3)c(OC)c1` (stereo unspecified) belongs 82% (inactive); to `CCOC(=O)c1cc2c(=O)n3ccccc3nc2n(C(C)C)c1=NC(=O)C(C)(C)Oc1ccc(Cl)cc1`, 57% (inactive).
`Cn1c(-c2ccccc2)cnc1NC(=O)c1ccc(F)cc1`: the survival is 81% (inactive).
Under `CCOC(=O)c1c(C)n(C2CCCCC2)c2ccc(OCC(N)=O)cc12` stands 69% (inactive).
As for `CC1=C(c2ccc(C)cc2)S(=O)(=O)NC1=NCCCN1CCN(c2ccccc2F)CC1`, the survival was 74% (inactive).
Under `Cc1nc2nc(CNC(=O)c3cccc(F)c3)nn2c(C)c1CCC(=O)Nc1cccc(Cl)c1` stands 110% (inactive); under `CC(C)c1ccc(OCc2cc(=O)n3c4c(sc3n2)CCCC4)cc1`, 73% (inactive).
To `CCCCN(C)CCNC(=O)c1ccc2c(=O)n(CCc3ccccc3)c(=O)[nH]c2c1` belongs 77% (inactive); to `Cc1ccc(-c2nn(CCC(=O)Nc3ccc(Cl)c(Cl)c3)c(=O)c3ccccc23)cc1`, 53% (inactive); to `CCOC(=O)CNC(=O)N1[C@H](c2cccs2)[C@@H](C)C(=O)[C@@H](C)[C@@H]1c1cccs1`, 55% (active).
To `Cc1cccc(-c2nc3cc(NC(=O)c4ccc(OCC(C)C)cc4)ccc3o2)c1` belongs 113% (inactive); to `Cc1cccc(NC(=O)CN(c2ccc(C(C)C)cc2)S(=O)(=O)c2c(C)nn(C)c2C)c1C`, 42% (active).
`Cc1nc(-c2ccc(F)cc2)sc1CCNC(=O)Cc1ccc(F)cc1`: the survival was 81% (inactive).
For `COc1ccc2cc(CN(Cc3nnnn3Cc3ccccc3)C3CCCC3)c(=O)[nH]c2c1`, the survival is 96% (inactive).
For the compound `O=C1CNC(=O)N1Cc1ccc(F)cc1`, the survival was 108% (inactive).
Under `O=C(Nc1ccc2oc(-c3ccc4ccccc4c3)nc2c1)c1cccc(Cl)c1Cl` stands 63% (inactive).
Under `CCc1cccc(NC(=O)Nc2ccc3c(c2)N(C)C(=O)c2ccccc2S3)c1` stands 26% (active).
To `COc1ccc(OCC(=O)Nc2ccc(-c3nc4ncccc4o3)cc2)cc1` belongs 84% (inactive); to `Cc1ccc(-n2ncc(C(=O)NC3CCCC3)c2C2CCN(C(=O)OC(C)(C)C)CC2)c(C)c1`, 70% (inactive).
Regarding `CCc1ccc(C(=O)c2cn(CC(=O)Nc3cc(OC)cc(OC)c3)c3ccc(CC)cc3c2=O)cc1`, the survival is 84% (inactive).
Under `COC(=O)c1cc(NC(=O)Cn2nc(C)n3cccc3c2=O)cc(C(=O)OC)c1` stands 87% (inactive); under `CC(NC(=O)c1ccc(NC(=O)c2nsc3ccccc23)cc1)c1ccccc1` (stereo unspecified), 84% (inactive); under `COc1ccc(CNC(=O)CN(c2ccc(C)cc2)S(=O)(=O)c2c(C)n[nH]c2C)cc1`, 85% (inactive).
Take `COc1cc(OC)c(N(C)C(=O)CSc2c3c(nc4ccc(Cl)cc24)CCCC3)cc1Cl`: the survival was 33% (active).
Under `CCOC(=O)Cn1c(=O)n(CC2CCCO2)c2nc(-c3cccc(C)c3)nc(C(N)=O)c21` (stereo unspecified) stands 79% (inactive).
As to `Cc1cccc(C(=O)Nc2nnc(S(=O)(=O)N(C)c3ccccc3C)s2)c1`, the survival is 32% (active).
To `Cc1cc(C)cc(-n2c(SCC(=O)N3CCC(C)CC3)nc3c([nH]c4ccccc43)c2=O)c1` belongs 17% (active); to `Cc1ccc(S(=O)(=O)NC2CCCCC2)c2nsnc12`, 78% (inactive).
Under `Cc1ccc(NC(=O)N(Cc2c[nH]c3ccccc23)C2CCCCCC2)cc1C` stands 56% (inactive); under `COC(=O)c1ccccc1NC(=O)CCCS(=O)(=O)c1nc(-c2ccccc2OC)cc(C(F)(F)F)n1`, 87% (inactive); under `Cc1ccc(-n2ncc3c(NCCCn4ccnc4)ncnc32)cc1C`, 84% (inactive).
In the case of `CCc1nc2ccccc2n1CCO`, the survival was 77% (inactive).
To `COc1ccc(Cl)cc1NC(=O)CN(c1cc(C)cc(C)c1)S(=O)(=O)c1c(C)n[nH]c1C` belongs 9% (active); to `COc1ccc(-c2nc3sc(CCNC(=O)c4ccc(Br)o4)c(C)n3n2)cc1`, 92% (inactive).
Under `Cc1ccccc1NC(=O)c1nc(S(C)(=O)=O)ncc1N(Cc1ccco1)Cc1sccc1C` stands 43% (active); under `CCC(C)C(NC(=O)c1cc(C)oc1C)C(=O)O` (stereo unspecified), 95% (inactive); under `CCCSc1nnc2c(n1)OC(CC)N(C(C)=O)c1ccccc1-2` (stereo unspecified), 62% (inactive).
